INHIBITION data for 53 compounds are collected here from ChEMBL document CHEMBL4513216, “Probing the Open Global Health Chemical Diversity Library for Multistage-Active Starting Points for Next-Generation Antimalarials” (ACS Infect Dis, 2020).

The campaign covered roughly 69,000 compounds. About 8,600 (12%) showed an effect of 50% or more. The entries come from a sample that favours strong results as a whole.

This test deals with Plasmodium berghei. The experiment in a line: Screen against P. berghei liver stage (PbLuc), transformed with Luciferase, at 10uM. The conditions noted are these: tested at 10 uM. The test is classed as functional, HepG2.
As to `O=C(c1cnccn1)N1CCCC(C2=Nc3ccccc3S(=O)(=O)N2)C1` (stereo not drawn), the INHIBITION is reported as 16.705%.
Consider `COCCCNC(=O)c1cc(-c2ccc(OC)cc2)nn1C`, for which the INHIBITION is 3.19%.
Regarding `COCCNc1cc(C2CCCNC2)ccn1` (stereo not drawn), the INHIBITION was -14.775%.
Under `COCCN1CCN(CCCS(C)(=O)=O)CC1C` (stereo not drawn) stands 25.7%; under `COC(=O)CC(NC(=O)c1cccc(N2CCCC2=O)c1)c1cccs1` (stereo not drawn), 62.8%; under `OCc1nnc2n1CCN(c1cnccn1)C2`, 28.5%.
For `CO[C@H]1CN(C(C)C)C[C@@H]1NC(=O)Nc1cccc(SC)c1`, the INHIBITION is listed as 12.6%.
Next, `Cc1nc(C)c(C(=O)N2CCC(O)(Cn3ccc4ccncc43)CC2)s1`: -57.4%; `Cc1cnc(N2CC[C@@H]3O[C@H](COCc4ccccn4)CC[C@@H]32)nc1`: 5.44%; `Cc1cc(CN2CCC(O)(Cn3ccc4ncccc43)CC2)c(C)s1`: 23.2%.
Turning to `COc1ccc(CN(Cc2cncn2C)CC2CCCO2)c(OC)c1` (stereo not drawn), the INHIBITION was 50%.
As for `COc1ccccc1CNc1cnn(CC(F)F)c1`, the INHIBITION was 14.5%.
`CCn1ccnc1CN1CCCN(C(=O)c2cnc(C)cn2)CC1`: the INHIBITION came out at -4.16%.
As for `NC(c1ccccc1)c1ccc(OC(F)F)cc1` (stereo not drawn), the INHIBITION was determined as 29.3%.
Next, `c1cnc(-c2cnc(N3CCSCC3)nc2C2CCCO2)cn1` (stereo not drawn): 27.9%; `O=C(CCc1ccccc1Br)NS(=O)(=O)c1ccc2c(c1)OCCO2`: 25.6%.
Next, `O=C(c1ccncc1F)N1Cc2nc(CN3CCCCC3)oc2C1`: 51.2%; `COC(=O)C(C)(C)NC(=O)C1CC(=O)N(CC(F)(F)F)C1` (stereo not drawn): -28.7%.
On to `CC(=O)NCCC1CCN(c2nc(C(C)(C)C)nc3c2cnn3C)CC1`, for which the INHIBITION is 64.9%.
For `O=C(CC1CCc2ccccc21)NCCSc1ccccn1` (stereo not drawn), the INHIBITION is recorded as -8.25%.
Under `CN(C)C(=O)CC1CC2(CCNCC2)c2cc(F)ccc21` (stereo not drawn) stands 59.1%; under `CC(=O)N1CCCCC[C@@H]2[C@@H]1[C@H](c1cccc(F)c1)CN2C(=O)C1CC1`, 35.85%.
Next, `CN(Cc1ccncn1)c1nccc(CCC(F)(F)F)n1`: 59.3%.
`CCN(Cc1cnn(C)c1)S(=O)(=O)N1CCCC1c1ccco1` (stereo not drawn): the INHIBITION is 27.5%.
For `CC(c1ccc2c(c1)OCO2)n1cc2nc(N(C)C)[nH]cc-2c1=O` (stereo not drawn), the INHIBITION was 39.3%.
Under `Cc1nc(C)c(C(=O)N2Cc3ccccc3OCC2Cn2ccnc2)o1` (stereo not drawn) stands 25.8%.
Turning to `Cc1cc(CNc2ccccc2N2CCCCC2)no1`, the INHIBITION is listed as 28.6%.
With `O=C(Nc1ccc(I)cc1C(=O)NCCN1CCOCC1)c1cccs1`, the INHIBITION is reported as 25.4%.
Under `CCN(CC)CCCNC(=O)Nc1c(C)cccc1C(C)C` stands 7.3%; under `c1cnc(N2CCN(C3CCC[C@@H]4CN(CC5CC5)C[C@H]34)CC2)nc1` (stereo partly drawn), -34.7%.
Next, `CCCn1cc(NC(=O)c2cccc3cccnc23)ccc1=O`: -1.04%.
Under `c1cncc(OCc2noc3c2CN(Cc2ccsc2)CC3)c1` stands 56.1%; under `c1cnc2[nH]c(C3CCCC3)c(CN3CCOCC3)c2c1`, 33.7%.
As to `COc1cc2c(cc1CCC(=O)O)CCC2`, the INHIBITION is recorded as -5.7%.
Next, `COc1ccc(CN2CCC3(CC(C(=O)NCC(C)C)=NO3)C2)cc1` (stereo not drawn): 78.2%.
Take `COCCCC1CCCN(C(=O)CCc2csc(N)n2)C1` (stereo not drawn): the INHIBITION is recorded as 35.8%.
`CCS(=O)(=O)N1CCC2(CC1)CC[C@@]1(C(=O)N(C)C)CN(C)C[C@@H]21`: the INHIBITION was -10.5%.
As for `Cn1c(C2CC2)nc2c1CCN(CC(=O)NC1CCCCNC1=O)C2` (stereo not drawn), the INHIBITION stood at 52%.
Next, `CC(C)NC(=O)N1CCc2ncnc(-c3ccncc3)c2CC1`: -7.24%.
Turning to `CCN(CC1CCCO1)S(=O)(=O)N1CCCCCC1` (stereo not drawn), the INHIBITION is given as -9.21%.
Under `COc1cccc(CN2CCC3(CCN(C(=O)C4CC=CC4)CC3)C2)c1` stands 21.3%; under `Cc1nc(C2CCN(C(=O)COC(C)C)CC2)cc(N2CCOCC2)n1`, 3.96%.
Next, `COCC(C)(NC(=O)c1cc(Cl)c(-n2cccc2)cc1OC)C(N)=O` (stereo not drawn): -35%; `COCCN1CCC2(CC1)CN(C(=O)N(C)C)c1ccc(C)cc12`: 26.2%.
Under `CCC(=O)Nc1ccc(N2CCC(OC)CC2)c(C(F)(F)F)c1` stands 45.1%; under `Cc1ncsc1CCN(C)C1CCN(c2ncnc3[nH]cnc23)CC1`, 50.8%; under `Cc1ccccc1SC1CCN(C(=O)CCCS(N)(=O)=O)CC1`, 53.7%.
`CC(C)N(C)C[C@H]1C[C@@H]2CN(Cc3ccco3)C[C@@H]2O1`: the INHIBITION was found to be 8.74%.
Next, `CCCNc1cc(-c2c[nH]nc2C2CCN(C(=O)C3CCC3)C2)ccn1` (stereo not drawn): 87.35%.
Turning to `CCCOc1cc(C)ccc1NC(=O)N(C)Cc1cnn(C)c1`, the INHIBITION was 38.5%.
Consider `COCCCNc1c(-c2ccccc2)c(=O)c1=O`, for which the INHIBITION is 25.3%.
As to `COc1ccc(OC)c(-c2nc(CN(C)Cc3nncn3C)c(C)o2)c1`, the INHIBITION amounted to 57.8%.
Under `O=C(NCc1nncn1-c1ccccc1)C1CCCC1` stands 11.9%.
